From paper PMC7862700, “An all-to-all approach to the identification of sequence-specific readers for epigenetic DNA modifications on cytosine”

Columns and labels:
Assay in all cases: DAPPL (digital affinity profiling via proximity ligation, sequencing); 10 mM Tris-HCl pH 7.5, 50 mM NaCl, 1 mM DTT, 4% glycerol, room temperature, 30 min; GST-TFs on glutathione beads, 16-mer random dsDNA library, 0.1% formaldehyde crosslink after washing; high values mean tight binding
Conditions in all cases: protein: recombinant; tags: N-terminal GST; dsDNA, one strand shown
ERF = biological target: T1, ERF (Homo sapiens, UniProt P50548 1-548)
T1 sequence: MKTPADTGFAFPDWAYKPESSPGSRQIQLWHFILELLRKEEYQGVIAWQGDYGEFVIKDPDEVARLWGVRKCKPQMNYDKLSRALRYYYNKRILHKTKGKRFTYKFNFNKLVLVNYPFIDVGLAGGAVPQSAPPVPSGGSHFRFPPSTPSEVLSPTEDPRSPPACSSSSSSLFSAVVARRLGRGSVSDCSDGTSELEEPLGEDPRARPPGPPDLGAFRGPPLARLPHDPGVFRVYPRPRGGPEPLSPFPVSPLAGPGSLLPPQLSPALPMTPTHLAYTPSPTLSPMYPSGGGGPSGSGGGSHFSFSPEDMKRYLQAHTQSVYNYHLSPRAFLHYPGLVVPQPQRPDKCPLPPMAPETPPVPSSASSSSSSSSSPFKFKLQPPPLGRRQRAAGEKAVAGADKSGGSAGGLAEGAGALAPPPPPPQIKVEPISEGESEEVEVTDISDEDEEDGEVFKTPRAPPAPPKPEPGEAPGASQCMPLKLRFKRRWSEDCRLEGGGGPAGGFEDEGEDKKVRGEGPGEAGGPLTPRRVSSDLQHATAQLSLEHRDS
In short: (§1)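 In yeast, human transcription factors were expressed with a GST fusion, then pulled down on glutathione beads and given DNA barcodes. Pooled with a tag-only sample, they were exposed to 200 nmole of a 16-mer random double-stranded DNA library (Tris/NaCl/DTT/glycerol buffer, room temperature, 30 min), washed, crosslinked with 0.1% formaldehyde, proximity-ligated using BsaI/T4 ligase for 1 h at 37 °C, PCR-amplified and read on an Illumina NextSeq500. Each hexamer's frequency of reads for a factor, divided by the matching frequency for the tag-only sample, gives the binding signal.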

ETV3L = biological target: T2, ETV3L (Homo sapiens, UniProt Q6ZN32 1-361)
T2 sequence: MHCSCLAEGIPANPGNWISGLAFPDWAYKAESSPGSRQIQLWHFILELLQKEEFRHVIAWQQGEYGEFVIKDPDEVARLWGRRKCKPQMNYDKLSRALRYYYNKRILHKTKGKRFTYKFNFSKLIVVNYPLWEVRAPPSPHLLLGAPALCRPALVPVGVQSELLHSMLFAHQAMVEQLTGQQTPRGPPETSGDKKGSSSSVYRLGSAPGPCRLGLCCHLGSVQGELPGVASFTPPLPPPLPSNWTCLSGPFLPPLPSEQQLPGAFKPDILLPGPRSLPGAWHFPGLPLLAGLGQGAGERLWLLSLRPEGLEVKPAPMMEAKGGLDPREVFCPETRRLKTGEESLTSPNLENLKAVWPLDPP
In short: as §1

ETS2 = biological target: T3, ETS2 (Homo sapiens, UniProt P15036 1-469)
T3 sequence: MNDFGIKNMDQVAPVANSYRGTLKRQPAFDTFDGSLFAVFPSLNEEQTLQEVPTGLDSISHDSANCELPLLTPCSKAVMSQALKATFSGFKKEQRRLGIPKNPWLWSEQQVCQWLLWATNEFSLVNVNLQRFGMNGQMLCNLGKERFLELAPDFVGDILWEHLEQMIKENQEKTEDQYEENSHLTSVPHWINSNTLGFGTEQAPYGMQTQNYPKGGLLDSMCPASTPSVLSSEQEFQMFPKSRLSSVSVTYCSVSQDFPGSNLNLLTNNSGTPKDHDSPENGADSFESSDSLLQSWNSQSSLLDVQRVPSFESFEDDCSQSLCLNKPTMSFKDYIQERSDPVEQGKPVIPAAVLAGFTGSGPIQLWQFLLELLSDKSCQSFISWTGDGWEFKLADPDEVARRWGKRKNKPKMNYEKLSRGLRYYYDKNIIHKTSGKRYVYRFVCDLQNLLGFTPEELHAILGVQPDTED
In short: as §1

SPDEF = biological target: T4, SPDEF (Homo sapiens, UniProt O95238 1-335)
T4 sequence: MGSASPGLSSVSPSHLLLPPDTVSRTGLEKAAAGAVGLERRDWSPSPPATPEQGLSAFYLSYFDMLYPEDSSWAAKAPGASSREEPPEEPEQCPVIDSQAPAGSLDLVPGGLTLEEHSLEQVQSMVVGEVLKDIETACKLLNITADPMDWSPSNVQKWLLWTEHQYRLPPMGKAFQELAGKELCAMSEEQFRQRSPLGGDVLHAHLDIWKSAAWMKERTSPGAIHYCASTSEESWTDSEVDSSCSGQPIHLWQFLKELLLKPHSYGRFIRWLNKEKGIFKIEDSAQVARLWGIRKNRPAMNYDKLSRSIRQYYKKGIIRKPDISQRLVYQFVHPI
In short: as §1

ETV7 = biological target: T5, ETV7 (Homo sapiens, UniProt Q9Y603 1-341)
T5 sequence: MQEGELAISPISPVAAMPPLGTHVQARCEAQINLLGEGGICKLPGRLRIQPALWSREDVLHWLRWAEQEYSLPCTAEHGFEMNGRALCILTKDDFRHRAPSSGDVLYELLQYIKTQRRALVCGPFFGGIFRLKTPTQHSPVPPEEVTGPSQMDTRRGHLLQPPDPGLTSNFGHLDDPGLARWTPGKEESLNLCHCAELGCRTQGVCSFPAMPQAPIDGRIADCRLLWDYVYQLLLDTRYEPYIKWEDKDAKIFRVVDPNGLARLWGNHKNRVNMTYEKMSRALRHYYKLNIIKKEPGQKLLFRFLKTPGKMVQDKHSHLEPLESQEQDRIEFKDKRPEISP
In short: as §1

ELF5 = biological target: T6, ELF5 (Homo sapiens, UniProt Q9UKW6-2 1-255)
T6 sequence: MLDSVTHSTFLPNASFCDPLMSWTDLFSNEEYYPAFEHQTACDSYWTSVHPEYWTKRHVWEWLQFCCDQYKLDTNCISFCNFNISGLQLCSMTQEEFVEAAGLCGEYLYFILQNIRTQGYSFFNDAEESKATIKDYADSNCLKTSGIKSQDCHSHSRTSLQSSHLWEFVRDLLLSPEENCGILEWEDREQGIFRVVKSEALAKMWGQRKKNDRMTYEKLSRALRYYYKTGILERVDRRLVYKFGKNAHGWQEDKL
In short: as §1

ETV3 = biological target: T7, ETV3 (Homo sapiens, UniProt P41162-2 1-143)
T7 sequence: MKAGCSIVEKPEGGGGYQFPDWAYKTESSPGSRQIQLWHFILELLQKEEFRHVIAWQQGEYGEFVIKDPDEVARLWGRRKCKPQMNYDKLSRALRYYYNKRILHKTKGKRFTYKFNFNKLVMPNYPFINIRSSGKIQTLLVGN
In short: as §1

ETV6 = ETV6 (Homo sapiens, UniProt P41212 1-452)
In short: as §1

Chain of ETV6 (P41212 whole entry): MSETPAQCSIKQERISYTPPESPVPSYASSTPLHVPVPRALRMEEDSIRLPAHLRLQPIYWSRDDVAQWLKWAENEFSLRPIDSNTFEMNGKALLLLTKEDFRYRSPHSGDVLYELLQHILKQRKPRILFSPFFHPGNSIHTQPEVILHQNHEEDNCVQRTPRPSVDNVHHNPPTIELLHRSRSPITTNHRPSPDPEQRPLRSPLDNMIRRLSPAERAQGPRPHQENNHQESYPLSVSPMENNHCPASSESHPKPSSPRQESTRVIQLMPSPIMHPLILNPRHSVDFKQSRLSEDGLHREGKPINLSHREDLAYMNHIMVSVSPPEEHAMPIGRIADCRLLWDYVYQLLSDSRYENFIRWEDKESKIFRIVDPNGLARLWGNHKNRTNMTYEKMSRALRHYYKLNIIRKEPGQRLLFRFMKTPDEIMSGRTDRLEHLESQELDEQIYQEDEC

TACAAG
binding signal (ERF): 1.1 fold enrichment (6-mer frequency, TF over GST control) | binding signal (ETV3L): 1.05 fold enrichment (6-mer frequency, TF over GST control) | binding signal (ETS2): 1.1 fold enrichment (6-mer frequency, TF over GST control) | binding signal (SPDEF): 1.1 fold enrichment (6-mer frequency, TF over GST control) | binding signal (ETV7): 1.02 fold enrichment (6-mer frequency, TF over GST control) | binding signal (ELF5): 1.06 fold enrichment (6-mer frequency, TF over GST control) | binding signal (ETV3): 1.02 fold enrichment (6-mer frequency, TF over GST control) | binding signal (ETV6): 1.04 fold enrichment (6-mer frequency, TF over GST control)

TAAATA
binding signal (ERF): 1.21 fold enrichment (6-mer frequency, TF over GST control) | binding signal (ETV3L): 1.27 fold enrichment (6-mer frequency, TF over GST control) | binding signal (ETS2): 1.27 fold enrichment (6-mer frequency, TF over GST control) | binding signal (SPDEF): 1.15 fold enrichment (6-mer frequency, TF over GST control) | binding signal (ETV7): 1.31 fold enrichment (6-mer frequency, TF over GST control) | binding signal (ELF5): 1.16 fold enrichment (6-mer frequency, TF over GST control) | binding signal (ETV3): 1.28 fold enrichment (6-mer frequency, TF over GST control) | binding signal (ETV6): 1.32 fold enrichment (6-mer frequency, TF over GST control)

CCATTG
binding signal (ERF): 1.07 fold enrichment (6-mer frequency, TF over GST control) | binding signal (ETV3L): 1.22 fold enrichment (6-mer frequency, TF over GST control) | binding signal (ETS2): 1.14 fold enrichment (6-mer frequency, TF over GST control) | binding signal (SPDEF): 1.02 fold enrichment (6-mer frequency, TF over GST control) | binding signal (ETV7): 1.24 fold enrichment (6-mer frequency, TF over GST control) | binding signal (ELF5): 1.19 fold enrichment (6-mer frequency, TF over GST control) | binding signal (ETV3): 1.19 fold enrichment (6-mer frequency, TF over GST control) | binding signal (ETV6): 1.12 fold enrichment (6-mer frequency, TF over GST control)

CAACTG
binding signal (ERF): 1.18 fold enrichment (6-mer frequency, TF over GST control) | binding signal (ETV3L): 1.17 fold enrichment (6-mer frequency, TF over GST control) | binding signal (ETS2): 1.13 fold enrichment (6-mer frequency, TF over GST control) | binding signal (SPDEF): 1.08 fold enrichment (6-mer frequency, TF over GST control) | binding signal (ETV7): 1.06 fold enrichment (6-mer frequency, TF over GST control) | binding signal (ELF5): 1.08 fold enrichment (6-mer frequency, TF over GST control) | binding signal (ETV3): 1.16 fold enrichment (6-mer frequency, TF over GST control) | binding signal (ETV6): 1.12 fold enrichment (6-mer frequency, TF over GST control)

CGTCTC
binding signal (ERF): 1.49 fold enrichment (6-mer frequency, TF over GST control) | binding signal (ETV3L): 1.71 fold enrichment (6-mer frequency, TF over GST control) | binding signal (ETS2): 1.58 fold enrichment (6-mer frequency, TF over GST control) | binding signal (SPDEF): 1.35 fold enrichment (6-mer frequency, TF over GST control) | binding signal (ETV7): 1.44 fold enrichment (6-mer frequency, TF over GST control) | binding signal (ELF5): 1.38 fold enrichment (6-mer frequency, TF over GST control) | binding signal (ETV3): 1.48 fold enrichment (6-mer frequency, TF over GST control) | binding signal (ETV6): 1.46 fold enrichment (6-mer frequency, TF over GST control)

CCGCCC
binding signal (ERF): 1.21 fold enrichment (6-mer frequency, TF over GST control) | binding signal (ETV3L): 1.36 fold enrichment (6-mer frequency, TF over GST control) | binding signal (ETS2): 1.29 fold enrichment (6-mer frequency, TF over GST control) | binding signal (SPDEF): 1.27 fold enrichment (6-mer frequency, TF over GST control) | binding signal (ETV7): 1.19 fold enrichment (6-mer frequency, TF over GST control) | binding signal (ELF5): 1.38 fold enrichment (6-mer frequency, TF over GST control) | binding signal (ETV3): 1.36 fold enrichment (6-mer frequency, TF over GST control) | binding signal (ETV6): 1.39 fold enrichment (6-mer frequency, TF over GST control)

CTTGAC
binding signal (ERF): 1.16 fold enrichment (6-mer frequency, TF over GST control) | binding signal (ETV3L): 1.17 fold enrichment (6-mer frequency, TF over GST control) | binding signal (ETS2): 1.12 fold enrichment (6-mer frequency, TF over GST control) | binding signal (SPDEF): 1.13 fold enrichment (6-mer frequency, TF over GST control) | binding signal (ETV7): 1.2 fold enrichment (6-mer frequency, TF over GST control) | binding signal (ELF5): 1.21 fold enrichment (6-mer frequency, TF over GST control) | binding signal (ETV3): 1.22 fold enrichment (6-mer frequency, TF over GST control) | binding signal (ETV6): 1.23 fold enrichment (6-mer frequency, TF over GST control)

GCTATG
binding signal (ERF): 1.26 fold enrichment (6-mer frequency, TF over GST control) | binding signal (ETV3L): 1.16 fold enrichment (6-mer frequency, TF over GST control) | binding signal (ETS2): 1.26 fold enrichment (6-mer frequency, TF over GST control) | binding signal (SPDEF): 1.23 fold enrichment (6-mer frequency, TF over GST control) | binding signal (ETV7): 1.3 fold enrichment (6-mer frequency, TF over GST control) | binding signal (ELF5): 1.14 fold enrichment (6-mer frequency, TF over GST control) | binding signal (ETV3): 1.23 fold enrichment (6-mer frequency, TF over GST control) | binding signal (ETV6): 1.1 fold enrichment (6-mer frequency, TF over GST control)

GTGTTT
binding signal (ERF): 1.12 fold enrichment (6-mer frequency, TF over GST control) | binding signal (ETV3L): 1.18 fold enrichment (6-mer frequency, TF over GST control) | binding signal (ETS2): 1.19 fold enrichment (6-mer frequency, TF over GST control) | binding signal (SPDEF): 1.22 fold enrichment (6-mer frequency, TF over GST control) | binding signal (ETV7): 1.2 fold enrichment (6-mer frequency, TF over GST control) | binding signal (ELF5): 1.23 fold enrichment (6-mer frequency, TF over GST control) | binding signal (ETV3): 1.15 fold enrichment (6-mer frequency, TF over GST control) | binding signal (ETV6): 1.2 fold enrichment (6-mer frequency, TF over GST control)
